# Measurements published in the supplement of paper PMC8728848.
# The full list was thinned out, with the strongest signals kept by preference.
# B1: UDA (Urtica dioica), P11218 (protein)
# chain: MMMRFLSAVVIMSSAMAVGLVSAQRCGSQGGGGTCPALWCCSIWGWCGDSEPYCGRTCENKCWSGERSDHRCGAAVGNPPCGQDRCCSVHGWCGGGNDYCSGSKCQYRCSSSVRGPRVALSGNSTANSIGNVVVTEPLFDQMFSHRKDCPSQGFYSYHSFLVAAESFPAFGTIGDVATRKREVAAFLAHISQATSGERSDVENPHAWGLCHINTTTVTENDFCTSSDWPCAAGKKYSPRGPIQLTHNFNYGLAGQAIGEDLIQNPDLVEKDPIISFKTALWFWMSQHDNKPSCHDIVLNANSAANRIPNKGVIGNIISRAFGHDDFAVRSSSIGFYKRYCDMLGVSYGHDLKYWFDNTPSSEFQRIQMRVAA
# Legend:
# Assay in all cases: glycan array binding signal (z-score within array); higher = stronger binding
# Conditions in all cases: glycan notation: IUPAC condensed, linker removed
# [1] = molecular target: GlcNAc(a1-4)Gal(b1-4)GlcNAc
# Outline: (§1)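 The binding signal is a Z-score computed within each array. Data were drawn from 3228 arrays in the Consortium for Functional Glycomics database, restricted to those with a known protein sequence. Scores were averaged over arrays of the same protein sequence at different concentrations or buffers, and over linkers, and negative values can be taken as non-binding.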
# [2] = molecular target: GlcNAc(b1-2)[GlcNAc(b1-4)]Man(a1-3)[GlcNAc(b1-2)Man(a1-6)]Man(b1-4)GlcNAc(b1-4)GlcNAc
# Outline: as §1
# [3] = molecular target: GlcNAc(b1-2)[GlcNAc(b1-6)]Man(a1-6)[GlcNAc(b1-2)Man(a1-3)]Man(b1-4)GlcNAc(b1-4)[Fuc(a1-6)]GlcNAc
# Outline: as §1
# [4] = molecular target: GlcNAc(b1-3)Gal(b1-3)GalNAc
# Outline: as §1
# [5] = molecular target: GlcNAc(b1-3)Gal(b1-4)GlcNAc(b1-3)Gal(b1-4)GlcNAc(b1-2)Man(a1-3)[GlcNAc(b1-3)Gal(b1-4)GlcNAc(b1-3)Gal(b1-4)GlcNAc(b1-2)Man(a1-6)]Man(b1-4)GlcNAc(b1-4)[Fuc(a1-6)]GlcNAc
# Outline: as §1
# [6] = molecular target: GlcNAc(b1-3)Gal(b1-4)GlcNAc(b1-3)GalNAc
# Outline: as §1
# [7] = molecular target: GlcNAc(b1-3)Man
# Outline: as §1
# [8] = molecular target: GlcNAc(b1-4)GlcNAc(b1-4)GlcNAc
# Outline: as §1
# [9] = molecular target: GlcNAc(b1-4)GlcNAc(b1-4)GlcNAc(b1-4)GlcNAc(b1-4)GlcNAc
# Outline: as §1
# [10] = molecular target: GlcNAc(b1-6)Gal(b1-4)GlcNAc
# Outline: as §1
# [11] = molecular target: Kdn(a2-3)Gal(b1-4)Glc
# Outline: as §1
# [12] = molecular target: Man(a1-2)Man(a1-3)[Man(a1-2)Man(a1-6)]Man(a1-6)[Man(a1-2)Man(a1-2)Man(a1-3)]Man(b1-4)GlcNAc(b1-4)GlcNAc
# Outline: as §1
# [13] = molecular target: Man(a1-2)Man(a1-3)[Man(a1-2)Man(a1-6)]Man(a1-6)[Man(a1-3)[Man(a1-6)]Man(a1-6)]Man(b1-4)GlcNAc(b1-4)GlcNAc
# Outline: as §1
# [14] = molecular target: Man(a1-2)Man(a1-3)[Man(a1-6)]Man(a1-6)[Man(a1-2)Man(a1-3)]Man(b1-4)GlcNAc(b1-4)GlcNAc
# Outline: as §1
# [15] = molecular target: Man(a1-2)Man(a1-6)[Man(a1-3)]Man(a1-6)[Man(a1-2)Man(a1-2)Man(a1-3)]Man(b1-4)GlcNAc(b1-4)GlcNAc
# Outline: as §1
# [16] = molecular target: Man(a1-3)[Man(a1-6)]Man(a1-6)[Man(a1-2)Man(a1-3)]Man(b1-4)GlcNAc(b1-4)GlcNAc
# Outline: as §1
# [17] = molecular target: Man(a1-3)[Man(a1-6)]Man(a1-6)[Man(a1-3)]Man(b1-4)GlcNAc(b1-4)GlcNAc
# Outline: as §1
# [18] = molecular target: Man(a1-3)[Man(a1-6)]Man(b1-4)GlcNAc(b1-4)GlcNAc
# Outline: as §1
# [19] = molecular target: Neu5Ac(a2-3)Gal(b1-3)GlcNAc
# Outline: as §1
# [20] = molecular target: Neu5Ac(a2-3)Gal(b1-3)GlcNAc(b1-4)Gal(b1-4)Glc
# Outline: as §1
# [21] = molecular target: Neu5Ac(a2-3)Gal(b1-3)[GlcNAc(b1-6)]GalNAc
# Outline: as §1
# [22] = molecular target: Neu5Ac(a2-3)Gal(b1-3)[Neu5Ac(a2-3)Gal(b1-4)]GlcNAc
# Outline: as §1
# [23] = molecular target: Neu5Ac(a2-3)Gal(b1-3)[Neu5Ac(a2-6)]GlcNAc(b1-3)[Fuc(a1-3)[Gal(b1-4)]GlcNAc(b1-6)]Gal(b1-4)Glc
# Outline: as §1
# [24] = molecular target: Neu5Ac(a2-3)Gal(b1-4)GlcNAc(b1-2)Man(a1-3)[GlcNAc(b1-4)][Neu5Ac(a2-3)Gal(b1-4)GlcNAc(b1-2)Man(a1-6)]Man(b1-4)GlcNAc(b1-4)GlcNAc
# Outline: as §1
# [25] = molecular target: Neu5Ac(a2-3)Gal(b1-4)GlcNAc(b1-2)Man(a1-3)[Neu5Ac(a2-3)Gal(b1-4)GlcNAc(b1-2)Man(a1-6)]Man(b1-4)GlcNAc(b1-4)[Fuc(a1-6)]GlcNAc
# Outline: as §1
# [26] = molecular target: Neu5Ac(a2-3)Gal(b1-4)GlcNAc(b1-3)Gal(b1-4)GlcNAc(b1-3)Gal(b1-4)GlcNAc(b1-2)Man(a1-3)[Neu5Ac(a2-3)Gal(b1-4)GlcNAc(b1-3)Gal(b1-4)GlcNAc(b1-3)Gal(b1-4)GlcNAc(b1-2)Man(a1-6)]GalNAc
# Outline: as §1
# [27] = molecular target: Neu5Ac(a2-3)Gal(b1-4)GlcNAc(b1-3)Gal(b1-4)GlcNAc(b1-3)[Neu5Ac(a2-3)Gal(b1-4)GlcNAc(b1-3)Gal(b1-4)GlcNAc(b1-6)]GalNAc
# Outline: as §1
# [28] = molecular target: Neu5Ac(a2-3)Gal(b1-4)[Fuc(a1-3)]GlcNAc
# Outline: as §1
# [29] = molecular target: Neu5Ac(a2-3)Gal(b1-4)[Fuc(a1-3)]GlcNAc(b1-3)Gal(b1-4)GlcNAc
# Outline: as §1
# [30] = molecular target: Neu5Ac(a2-3)[GalNAc(b1-4)]Gal(b1-4)Glc
# Outline: as §1
binder,measurement,setting,value
B1,glycan array binding signal (z-score),[1],0.188
same,glycan array binding signal (z-score),[2],0.083
same,glycan array binding signal (z-score),[3],-0.162
same,glycan array binding signal (z-score),[4],-0.181
same,glycan array binding signal (z-score),[5],0.026
same,glycan array binding signal (z-score),[6],-0.182
same,glycan array binding signal (z-score),[7],-0.17
same,glycan array binding signal (z-score),[8],2.6
same,glycan array binding signal (z-score),[9],2.39
same,glycan array binding signal (z-score),[10],-0.173
same,glycan array binding signal (z-score),[11],-0.168
same,glycan array binding signal (z-score),[12],4.32
same,glycan array binding signal (z-score),[13],4.79
same,glycan array binding signal (z-score),[14],4.54
same,glycan array binding signal (z-score),[15],8.27
same,glycan array binding signal (z-score),[16],10.8
same,glycan array binding signal (z-score),[17],5.89
same,glycan array binding signal (z-score),[18],6.43
same,glycan array binding signal (z-score),[19],-0.164
same,glycan array binding signal (z-score),[20],-0.174
same,glycan array binding signal (z-score),[21],-0.176
same,glycan array binding signal (z-score),[22],-0.25
same,glycan array binding signal (z-score),[23],-0.177
same,glycan array binding signal (z-score),[24],-0.174
same,glycan array binding signal (z-score),[25],-0.169
same,glycan array binding signal (z-score),[26],-0.024
same,glycan array binding signal (z-score),[27],-0.161
same,glycan array binding signal (z-score),[28],-0.19
same,glycan array binding signal (z-score),[29],-0.171
same,glycan array binding signal (z-score),[30],-0.189
